High-throughput results from PubChem.
D2 PAM-1 = human D2 receptor positive allosteric modulation | potentiation, % (no concentration beside the values) | 360,000 compounds, 0.23% hits | DiscoveRx D2 beta-arrestin cells, luminescence, 90 min; 100% = 57 uM dopamine signal | AID 624464 | P14416; in the data active = potentiation above about 50%
Target sequence (P14416 whole entry, looked up): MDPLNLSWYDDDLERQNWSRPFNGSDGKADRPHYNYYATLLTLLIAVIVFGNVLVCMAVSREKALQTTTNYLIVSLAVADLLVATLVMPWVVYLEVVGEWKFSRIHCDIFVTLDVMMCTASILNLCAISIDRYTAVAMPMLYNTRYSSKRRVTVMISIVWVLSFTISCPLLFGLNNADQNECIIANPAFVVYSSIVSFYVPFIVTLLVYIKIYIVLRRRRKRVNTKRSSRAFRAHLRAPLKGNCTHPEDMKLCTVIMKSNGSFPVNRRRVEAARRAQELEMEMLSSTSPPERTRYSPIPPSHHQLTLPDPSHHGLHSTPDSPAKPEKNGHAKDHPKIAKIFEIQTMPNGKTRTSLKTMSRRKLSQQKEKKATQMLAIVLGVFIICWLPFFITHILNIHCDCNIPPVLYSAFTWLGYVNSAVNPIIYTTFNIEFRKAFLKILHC
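PathHunter D2 cells, attached overnight at 37 deg C, received compound in DMSO plus dopamine at EC20 (50 nM final) for 90 min at 37 deg C. Beta-arrestin recruitment was read as luminescence after 1 h with detection reagent at ambient temperature.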
D2 antagonist = antagonizes the human D2 dopamine receptor | P14416 | HEK293 TREx D2 cells, calcium flux, dopamine EC80 | inhibition, % at 10 µM | 340,000 compounds, 2% hits; in the data active = inhibition above about 30%; inactive = below that, where a call was filed; also: 0% is about no effect
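Antagonism is scored as inhibition of an EC80 dopamine-evoked calcium signal in a force-coupled, tetracycline-inducible HEK293 T-REx D2 line, with compound present 180 s before agonist.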
D2 ag-1 = agonists of human D2 dopamine receptor; HEK293 T-REx D2 cells, calcium flux agonist mode; activation, % at 2 µM; 340,000 compounds, 0.53% hits; AID 485358;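 active = activation over 3 SD above normal in the single-dose calcium agonist read, cut at about 30% in these data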; also: 0% is about no effect
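HEK293 Trex D2 cells, tetracycline-induced, o/n 30 C 5% CO2; no-wash Ca dye, RT 30–90 min; 10-cycle baseline, 23 nl cpd added, kinetic Ca read 180 s; agonist hits = positive Ca response.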
D2 ag-2 = human D2 receptor agonism in beta-arrestin assay; P14416; DiscoveRx PathHunter D2 beta-arrestin, luminescence, 90 min; 100% = 57 uM dopamine signal; activation, % (concentration not given with the values); 360,000 compounds, 0.084% hits; AID 624465; in the data active = activation above about 40%
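DiscoveRx PathHunter D2 beta-arrestin cells (2,100/well) attached overnight, then compound-stimulated 90 min at 37 C in HBSS/10 mM HEPES/0.1% Tween-20 buffer; beta-galactosidase complementation read by luminescence after 1 h at ambient temperature. Dopamine 57 uM final (EC100) as control.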
D2 PAM-2 = positive allosteric modulators of human D2 dopamine receptor; P14416; HEK293 T-REx D2, calcium flux, EC20 dopamine potentiation; potentiation, % at 10 µM; 340,000 compounds, 0.34% hits; AID 485347;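 active = potentiation over 3 SD above the plate norm, cut at about 30% in these data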; also: 0% is about no effect
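Primary screen. Calcium kinetics in induced HEK293 T-REx D2 cells: compound pre-addition 180 s, EC20 dopamine, 180 s more.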
* marks the source's active call; other numbers are inactive results. The list is not random: actives were taken first. Their share in the collection is about 2.4%.

What do the screens show for `NC(=O)C1C(c2ccccc2)=C1c1ccccc1`?
D2 PAM-1: -7.2; D2 antagonist: 38.4*; D2 ag-1: 0.4; D2 ag-2: -2.1; D2 PAM-2: -3.0

Results for CC(=O)N1c2ccc(S(=O)(=O)N3CCC(C(=O)Nc4cc(C)cc(C)c4)CC3)cc2CC1C (centres undefined) ?
D2 PAM-1: -30.9; D2 antagonist: 70.6*; D2 ag-1: -1.8; D2 ag-2: -1.0; D2 PAM-2: -21.5

What do the screens show for `CC(NC(=O)c1cccs1)C(c1cccs1)N1CCN(c2ccccc2)CC1` (centres undefined)?
D2 PAM-1: -4.1; D2 antagonist: 7.2; D2 ag-1: -0.3; D2 ag-2: 0.5; D2 PAM-2: 54.5*

What do the screens show for `O=C(COc1ccc(Br)cc1)NCCNC(=O)c1ccncc1`?
D2 PAM-1: -16.2; D2 antagonist: 47.3*; D2 ag-1: 0.0; D2 ag-2: -8.4; D2 PAM-2: -11.3

Results for COc1cccc(NC(=S)N2CCN(c3ccccn3)CC2)c1 ?
D2 PAM-1: 4.1; D2 antagonist: -8.2; D2 ag-1: 31.6*; D2 ag-2: inconclusive; D2 PAM-2: -8.8

What do the screens show for `O=C(Nc1ccnn1C1CCN(Cc2ccccc2)CC1)c1ccccc1Cl`?
D2 PAM-1: -25.4; D2 antagonist: 6.8; D2 ag-1: -0.9; D2 ag-2: -6.5; D2 PAM-2: -24.4

What do the screens show for `CC12CCC(C(=O)N(CSC(=S)N/N=C\c3ccccc3Cl)C1=O)C2(C)C` (centres undefined)?
D2 PAM-1: -13.2; D2 antagonist: -5.0; D2 ag-1: -0.3; D2 ag-2: 2.7; D2 PAM-2: 8.3

Results for CC(=O)c1cccc(CN2CCN(Cc3ccc(C)cc3)C(CCO)C2)c1 (centres undefined) ?
D2 PAM-1: -31.8; D2 antagonist: 54.6*; D2 ag-1: 0.5; D2 ag-2: -6.1; D2 PAM-2: -27.3

How did CCCN1C=CC(=CC=C(C#N)C#N)C=C1 do in these assays?
D2 PAM-1: -2.2; D2 antagonist: -7.5; D2 ag-1: 22.3; D2 ag-2: -2.9; D2 PAM-2: 8.4

What do the screens show for `CCc1nnc(NC(=O)CCC(=O)Nc2ccc(C)cc2)s1`?
D2 PAM-1: -10.9; D2 antagonist: 43.2*; D2 ag-1: 1.0; D2 ag-2: -8.9; D2 PAM-2: -8.6

How did N/C(Cc1ccc([N+](=O)[O-])cc1)=N\OC(=O)c1ccc(Br)cc1 do in these assays?
D2 PAM-1: 170.8*; D2 antagonist: 11.9; D2 ag-1: -1.5; D2 ag-2: inconclusive; D2 PAM-2: -10.0

What do the screens show for `Cc1cccc(N(C)S(=O)(=O)c2ccc3c(c2)C(C)(C)C(=O)N3C)c1`?
D2 PAM-1: -1.0; D2 antagonist: 40.9*; D2 ag-1: -0.5; D2 ag-2: 3.6; D2 PAM-2: 2.7

How did CN(C)S(=O)(=O)c1ccc(Cl)c(NC(=O)C2CCN(S(=O)(=O)c3cccs3)CC2)c1 do in these assays?
D2 PAM-1: -5.2; D2 antagonist: 31.1*; D2 ag-1: 0.2; D2 ag-2: -1.5; D2 PAM-2: -19.1

What do the screens show for `CCC(C)Sc1nc2c(c(=O)[nH]c(=O)n2C)n1CCc1ccccc1` (centres undefined)?
D2 PAM-1: -10.8; D2 antagonist: -27.9; D2 ag-1: 0.8; D2 ag-2: 1.9; D2 PAM-2: 17.3

Results for CS(=O)(=O)c1nc(-c2ccc(Br)cc2)cc(-c2ccccc2)c1C#N ?
D2 PAM-1: 0.5; D2 antagonist: 41.0*; D2 ag-1: 0.8; D2 ag-2: -2.5; D2 PAM-2: -2.9

How did Cc1ccc(NC(=O)C(=O)NCC(c2cccnc2)N2CCc3ccccc3C2)cc1 (centres undefined) do in these assays?
D2 ag-1: -0.7; D2 PAM-2: 9.1

How did Cc1cccc(NC(=O)C(Cc2ccccc2)n2cccc2)c1C (centres undefined) do in these assays?
D2 PAM-2: -2.0

What do the screens show for `COc1ccc(Br)cc1/C=N/NC(=O)C[n+]1ccccc1`?
D2 PAM-1: -7.8; D2 antagonist: 40.0*; D2 ag-1: 0.8; D2 ag-2: -5.8; D2 PAM-2: -19.9

Results for Cc1ccc(C(C)C)c(OCc2nc(-c3nonc3N)no2)c1 ?
D2 PAM-1: -5.6; D2 antagonist: 33.0*; D2 ag-1: -0.6; D2 ag-2: 0.9; D2 PAM-2: 5.7

How did O=C(CC1CCCCC1)Nc1ccc(-c2ccc3nncn3n2)cc1 do in these assays?
D2 PAM-1: -1.6; D2 antagonist: 10.7; D2 ag-1: 0.1; D2 ag-2: -2.4; D2 PAM-2: 43.1*

What do the screens show for `OCC1CCCCN1CC(O)COC(c1ccc(F)cc1)c1ccc(F)cc1` (centres undefined)?
D2 PAM-1: -4.0; D2 antagonist: 30.6*; D2 ag-1: 0.2; D2 ag-2: -1.8; D2 PAM-2: -4.9

Results for COc1ccc(CCNC(=O)c2cc3sc(Cl)cc3n2C)cc1OC ?
D2 PAM-1: -3.2; D2 antagonist: 63.0*; D2 ag-1: -1.4; D2 ag-2: -0.9; D2 PAM-2: -6.6

How did Cn1c(=O)c2c(nc(NCC3CCCO3)n2Cc2ccccc2)n(C)c1=O (centres undefined) do in these assays?
D2 PAM-1: -12.2; D2 antagonist: 12.5; D2 ag-1: 0.1; D2 ag-2: 0.3; D2 PAM-2: 40.3*

Results for COc1ccc2ccccc2c1-c1sc(Nc2ccccc2)n[n+]1-c1ccc(F)cc1 ?
D2 PAM-1: -31.3; D2 antagonist: 32.0*; D2 ag-1: 0.9; D2 ag-2: -5.8; D2 PAM-2: -8.1

What do the screens show for `COc1ccccc1Cc1nc2ccccc2nc1SCC(=O)N1CCC(C)CC1`?
D2 ag-1: 0.1; D2 PAM-2: 8.0

How did C=Cc1ccc(CSc2nc(-c3ccccc3Cl)nc3c2Cc2c(CO)cnc(C)c2O3)cc1 do in these assays?
D2 ag-1: 0.8; D2 PAM-2: 3.4

How did CC(CCc1ccccc1)NC(=O)C(C)OC(=O)c1ccco1 (centres undefined) do in these assays?
D2 PAM-1: 0.3; D2 antagonist: -5.8; D2 ag-1: -1.4; D2 ag-2: -2.4; D2 PAM-2: 8.5

Results for CCN(Cc1ccccc1)C(=O)Cn1c(=O)n(-c2cccc(C)c2)c(=O)c2c1c1cc(C)ccc1n2C ?
D2 ag-1: -0.5; D2 PAM-2: 5.8

How did COc1ccc(CCNC(=O)c2nc(SCc3ccccc3F)ncc2Cl)cc1OC do in these assays?
D2 ag-1: 7.5; D2 PAM-2: -3.9

What do the screens show for `CC(=O)c1cccc(CN2CCN(CCc3ccccc3)C(CCO)C2)c1` (centres undefined)?
D2 PAM-1: -26.2; D2 antagonist: 34.3*; D2 ag-1: 1.2; D2 ag-2: -2.5; D2 PAM-2: -16.8

Results for O=C(c1ccco1)N1CCN(C(=S)Nc2ccc(F)cc2)CC1 ?
D2 PAM-1: -5.3; D2 antagonist: 6.1; D2 ag-1: 0.1; D2 ag-2: -1.4; D2 PAM-2: 5.9

Results for Cc1ccc(CCNC(=O)c2ccc3c(c2)N(Cc2ccccc2F)C(=O)c2ccccc2S3=O)cc1 (centres undefined) ?
D2 ag-1: 1.2; D2 PAM-2: -3.7

How did CCOc1ccc(C2C(C#N)=C(N)SC(N)=C2C#N)c(OCC)c1 do in these assays?
D2 PAM-1: 9.4; D2 antagonist: 30.6*; D2 ag-1: 0.5; D2 ag-2: 2.1; D2 PAM-2: -0.4
